Results as given in PubChem BioAssay (EPA / NIEHS).
Where “and” joins values, the source holds several entries; their conditions need not be identical. Identical values can stand only once. More than one record can exist for a structure, and the calls need not agree. Calls of active or inactive are those of the source. The calls were made as follows: active = hit-call score of the fitted dose curve at least 0.9, where 1 is the maximum; inactive = score below 0.9.

How the values were obtained:
[1] = read-out: Matrix Metallopeptidase 1 (MMP1), MMP1 (gene 4312); experiment: BSK_hDFCGF_MMP1: BioMAP Diversity Plus: hDFCGF Assay for Matrix Metallopeptidase 1 (MMP1) Biomarker Activity (AID 2283064); settings: primary human foreskin fibroblasts; actives raise or lower the signal
Summary of the method: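 Human foreskin fibroblasts exposed to chemical for 24 h; MMP1 detected by ELISA, with DMSO as baseline for bidirectional fitting.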

[2] = read-out: Vascular cell adhesion molecule 1 (VCAM1), VCAM1 (gene 7412); experiment: BSK_hDFCGF_VCAM1: BioMAP Diversity Plus: hDFCGF Assay for Vascular cell adhesion molecule 1 (VCAM1) Biomarker Activity (AID 2283065); settings: primary human foreskin fibroblasts; actives raise or lower the signal;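 as to AC50: VCAM-1 protein level quantified by ELISA after 24 h chemical exposure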
Summary of the method: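 Measured after 24 h chemical treatment of primary human skin fibroblasts, VCAM-1 was detected by ELISA and concentration-response analysed in both directions versus DMSO vehicle.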

[3] = read-out: Plasminogen activator inhibitor-1 (PAI1), SERPINE1 (gene 5054); experiment: BSK_hDFCGF_PAI1: BioMAP Diversity Plus: hDFCGF Assay for Plasminogen activator inhibitor-1 (PAI1) Biomarker Activity (AID 2283066); settings: primary human foreskin fibroblasts; actives raise or lower the signal
Summary of the method: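 Human skin fibroblast cultures receive chemical for 24 h before PAI-1 is measured by ELISA; signal changes are fitted bidirectionally against DMSO-treated wells.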

[4] = read-out: Intercellular Adhesion Molecule 1 (ICAM1), ICAM1 (gene 3383); experiment: BSK_KF3CT_ICAM1: BioMAP Diversity Plus: KF3CT Assay for Intercellular Adhesion Molecule 1 (ICAM1) Biomarker Activity (AID 2283067); settings: primary human keratinocytes with fibroblasts; actives raise or lower the signal
Summary of the method: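 Bidirectional curve fitting against a DMSO baseline was applied to ICAM-1 ELISA signal from primary human skin co-cultures harvested 24 h after treatment, with SRB staining of parallel wells for overt cytotoxicity.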

[5] = read-out: Interferon-gamma inducible Protein 10 (IP10), CXCL10 (gene 3627); experiment: BSK_KF3CT_IP10: BioMAP Diversity Plus: KF3CT Assay for Interferon-gamma inducible Protein 10 (IP10) Biomarker Activity (AID 2283068); settings: primary human keratinocytes with fibroblasts; actives raise or lower the signal
Summary of the method: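 Signal is secreted/surface IP-10 by ELISA in a human primary skin co-culture of keratinocytes and foreskin fibroblasts, taken 24 h post-dosing; DMSO served as negative control.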

[6] = BSK_KF3CT_SRB: Viability Assessment in the BioMAP Diversity Plus: KF3CT Assay (AID 2283069); settings: primary human keratinocytes with fibroblasts;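 also: read 24 h after compound addition; fitted for both signal gain and loss against DMSO baseline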
Summary of the method: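 Overt cytotoxicity is assessed as total protein by sulforhodamine B staining in parallel human skin co-cultures at 24 h after dosing. DMSO serves as negative control and baseline.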

[7] = read-out: Interleukin-1 alpha (IL1a), IL1A (gene 3552); experiment: BSK_KF3CT_IL1a: BioMAP Diversity Plus: KF3CT Assay for Interleukin-1 alpha (IL1a) Biomarker Activity (AID 2283070); settings: primary human keratinocytes with fibroblasts; actives raise or lower the signal
Summary of the method: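 Readout is IL-1a level by ELISA, compared bidirectionally with DMSO as baseline. Cells: human keratinocytes co-cultured with foreskin fibroblasts, harvested 24 h post-dose.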

[8] = read-out: TIMP metallopeptidase inhibitor 2 (TIMP2), TIMP2 (gene 7077); experiment: BSK_KF3CT_TIMP2: BioMAP Diversity Plus: KF3CT Assay for TIMP metallopeptidase inhibitor 2 (TIMP2) Biomarker Activity (AID 2283071); settings: primary human keratinocytes with fibroblasts; actives raise or lower the signal
Summary of the method: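 Measurements come from ELISA detection of TIMP-2 at 24 hours in a dosed human keratinocyte and foreskin fibroblast co-culture. DMSO serves as negative control and baseline.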

[9] = read-out: Transforming growth factor beta 1 (TGFb1), TGFB1 (gene 7040); experiment: BSK_KF3CT_TGFb1: BioMAP Diversity Plus: KF3CT Assay for Transforming growth factor beta 1 (TGFb1) Biomarker Activity (AID 2283072); settings: primary human keratinocytes with fibroblasts; actives raise or lower the signal
Summary of the method: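 TGF-b1 ELISA on a 24 h dosed co-culture of human keratinocytes and foreskin fibroblasts; cytotoxicity tracked in parallel cultures by SRB staining.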

[10] = read-out: C-C motif chemokine 2 (Homo sapiens) (UniProt P13500); experiment: BSK_KF3CT_MCP1: BioMAP Diversity Plus: KF3CT Assay for Monocyte Chemoattractant Protein 1 (MCP1/CCL2) Biomarker Activity (AID 2283073); settings: primary human keratinocytes with fibroblasts; actives raise or lower the signal
Summary of the method: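 Biomarker MCP-1 is measured by ELISA in primary human keratinocytes co-cultured with foreskin fibroblasts, 24 h after chemical treatment; DMSO serves as the negative control and activity baseline.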

Measured: AC50

O=[N+]([O-])c1ccc(Oc2ccc(Cl)cc2Cl)cc1
active: [1] 10.2 µM | [2] 13.5 µM
inactive: [3] | [4] | [5] | [6] | [7] | [8]

CC(C)(C)C(O)(CCc1ccc(Cl)cc1)Cn1cncn1 (configuration not stated)
inactive: [1] | [2] | [3] | [4] | [5] | [6] | [7] | [8]

N#CC(Br)Br
inactive: [1] | [2] | [3] | [4] | [5] | [6] | [7] | [8] | [9]

Cc1cccc(N)c1N
active: [4] 9.01 µM
inactive: [1] | [2] | [3] | [5] | [6] | [7] | [8]

CCN(CC)CCO
inactive: [1] | [2] | [3] | [4] | [5] | [6] | [7] | [8]

CCC(C)c1ccc(O)cc1 (configuration not stated)
inactive: [1] | [2] | [3] | [4] | [5] | [6] | [7] | [8]

CCNS(=O)(=O)C(F)(F)C(F)(F)C(F)(F)C(F)(F)C(F)(F)C(F)(F)C(F)(F)C(F)(F)F
inactive: [1] | [4] | [6] | [7] | [8] | [10]
active: [1] 49.2 µM and 49.6 µM | [2] 5.73 µM and 13.5 µM | [3] 30.1 µM and 23.3 µM and 47.3 µM | [4] 46.2 µM | [5] 20.9 µM and 30.5 µM and 43.7 µM | [6] 46.1 µM | [7] 41.5 µM and 47.7 µM | [8] 48.2 µM and 54.7 µM | [10] 47.8 µM

CN(C)c1ccc(C(=O)c2ccc(N(C)C)cc2)cc1
inactive: [1] | [2] | [3] | [4] | [5] | [6] | [7] | [8]

c1ccc2c(c1)oc1ccccc12
inactive: [1] | [2] | [3] | [4] | [5] | [6] | [7] | [8]

O=Cc1ccco1
inactive: [1] | [2] | [3] | [4] | [5] | [6] | [7] | [8]

Cc1cc(N=Nc2ccccc2C)ccc1N
inactive: [1]
active: [2] 23.5 µM | [3] 32.1 µM | [4] 31.8 µM | [5] 33.7 µM | [6] 29.9 µM | [7] 37.9 µM | [8] 20 µM

c1ccc(NNc2ccccc2)cc1
inactive: [1] | [2] | [3] | [4] | [5] | [6] | [7] | [8]

CCC[CH2][Sn]([Cl])([CH2]CCC)[CH2]CCC
active: [1] 0.271 µM | [2] 0.148 µM | [3] 0.296 µM | [4] 0.148 µM | [5] 0.342 µM | [6] 0.422 µM | [7] 0.294 µM | [8] 0.246 µM

CN(C)c1ccccc1
inactive: [1] | [2] | [3] | [4] | [5] | [6] | [7] | [8]

OCCCBr
inactive: [1] | [2] | [3] | [4] | [5] | [6] | [7] | [8]

O=[N+]([O-])C(Br)(CO)CO
active: [1] 32.3 µM | [2] 26.7 µM | [3] 26.8 µM | [4] 35.8 µM | [5] 34.9 µM | [6] 33.2 µM | [7] 32.5 µM | [8] 28.5 µM

C1=Cc2cccc3cccc1c23
inactive: [1] | [2] | [3] | [4] | [5] | [6] | [7] | [8]

CC(C)(OOC(C)(C)c1ccccc1)c1ccccc1
inactive: [4] | [5] | [6] | [7] | [8]
active: [1] 38.1 µM | [2] 28.8 µM | [3] 15.4 µM

[O-][Cl+]O
inactive: [1] | [2] | [3] | [4] | [5] | [6] | [7] | [8]

CN(C)C(=O)Nc1ccc(Cl)cc1
inactive: [1] | [2] | [3] | [4] | [5] | [6] | [7] | [8]

CCCCCCCCCCCCCN1CC(C)OC(C)C1 (configuration not stated)
inactive: [1] | [2] | [3] | [4] | [5] | [6] | [7] | [8]

Nc1cc(Cl)cc(C(=O)O)c1Cl
inactive: [1] | [2] | [3] | [4] | [5] | [6] | [7] | [8]

CCCSC(=O)N(CCC)CCC
inactive: [1] | [2] | [3] | [4] | [5] | [6] | [7] | [8]
